# According to PMC4336329 (PLoS ONE, 2015):
# The campaign covered roughly 310,000 compounds. About 14,000 (4.5%) showed an effect of 50% or more. The effect is printed as a negative number. The list comes from a sample in which strong results are over-represented; it also holds similar structures and randomly drawn compounds.
# Target: human ether-à-go-go-related gene (hERG) potassium channel (human, UniProt Q12809)
# Test: primary screen, population patch clamp on CHO cells stably expressing hERG; higher = less effect of the substance
# 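Note: peak tail current of the secondary pulse compared with the same well before compound.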
# human ether-à-go-go-related gene (hERG) potassium channel, sequence (Q12809 whole entry, looked up): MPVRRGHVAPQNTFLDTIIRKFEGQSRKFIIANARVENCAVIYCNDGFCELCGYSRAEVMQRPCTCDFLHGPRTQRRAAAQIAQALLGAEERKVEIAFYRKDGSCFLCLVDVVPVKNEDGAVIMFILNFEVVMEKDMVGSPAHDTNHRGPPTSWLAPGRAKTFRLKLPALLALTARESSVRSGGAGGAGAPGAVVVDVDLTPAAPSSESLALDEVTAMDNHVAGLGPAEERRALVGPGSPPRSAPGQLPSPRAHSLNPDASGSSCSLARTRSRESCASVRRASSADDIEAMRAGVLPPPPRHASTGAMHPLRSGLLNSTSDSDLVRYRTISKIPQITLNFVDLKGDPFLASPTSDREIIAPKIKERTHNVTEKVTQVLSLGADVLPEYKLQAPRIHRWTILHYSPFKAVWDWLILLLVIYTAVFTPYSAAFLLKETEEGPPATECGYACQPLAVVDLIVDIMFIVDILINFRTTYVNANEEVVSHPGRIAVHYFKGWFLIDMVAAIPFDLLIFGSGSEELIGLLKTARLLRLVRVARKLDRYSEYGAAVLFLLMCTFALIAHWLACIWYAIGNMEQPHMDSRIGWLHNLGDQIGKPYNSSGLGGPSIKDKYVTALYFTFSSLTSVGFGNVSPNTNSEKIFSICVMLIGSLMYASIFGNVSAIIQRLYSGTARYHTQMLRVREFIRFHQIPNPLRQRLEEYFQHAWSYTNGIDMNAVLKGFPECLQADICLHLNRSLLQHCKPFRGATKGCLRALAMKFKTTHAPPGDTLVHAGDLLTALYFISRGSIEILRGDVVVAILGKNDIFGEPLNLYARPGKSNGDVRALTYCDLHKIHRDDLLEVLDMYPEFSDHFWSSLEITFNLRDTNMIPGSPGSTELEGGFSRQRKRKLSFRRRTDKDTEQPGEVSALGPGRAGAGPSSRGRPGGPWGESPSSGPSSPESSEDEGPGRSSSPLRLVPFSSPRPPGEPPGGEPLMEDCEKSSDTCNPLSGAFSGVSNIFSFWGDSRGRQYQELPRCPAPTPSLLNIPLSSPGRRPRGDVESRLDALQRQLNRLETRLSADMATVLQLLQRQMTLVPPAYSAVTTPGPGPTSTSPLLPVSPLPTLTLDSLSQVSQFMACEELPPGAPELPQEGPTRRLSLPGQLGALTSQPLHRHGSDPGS
row,Compound,"hERG current change (%, negative = inhibition) at 10uM [%]"
1,Cc1ccc(Cl)cc1N1CCN(CC(=O)Nc2ccc3[nH]c(=O)[nH]c3c2)CC1,11.1
2,O=[N+]([O-])c1ccc(N/N=C2/CCCCC2c2ccccn2)c([N+](=O)[O-])c1 (centres unmarked),-56.3
3,CC(NC(=O)c1ccc([N+](=O)[O-])cc1[N+](=O)[O-])c1ccc(-c2ccccc2)cc1 (centres unmarked),-1.64
4,CC(=O)NC(CC(=O)Nc1nccs1)c1ccccc1.O=C(O)C(=O)O (centres unmarked),1.49
5,COc1cc2c(cc1OC)CN(CC(=O)Nc1ccccc1C(=O)NC1CC1)CC2,-24.5
6,Cc1cc(-c2ccccc2)cc(C)[n+]1Cc1ccccc1.[O-][Cl+3]([O-])([O-])[O-],5.38
7,Cc1ccc(C(=O)N2CCN(S(=O)(=O)c3ccc(C)c([N+](=O)[O-])c3)C2)cc1,-42.7
8,Cc1ccc(NC(=O)COC(=O)CNC(=O)c2cccc([N+](=O)[O-])c2)cc1S(=O)(=O)N1CCCCCC1,-49.1
9,CC(=O)NC1(C(F)(F)F)N=C2SCCN2C1=O (centres unmarked),7.4
10,CCN(CC)CCCNC(=O)CSc1c2c(nc3cc(Cl)ccc13)CCCC2,-48.4
11,O=C(NCc1ccccc1)N1CCC(CO)(Cc2cccc(F)c2)CC1,-12.8
12,O=C(Cc1ccsc1)NCc1ccccc1F,17.1
13,COc1ccc(C(NC(=O)CN2CCCCCC2)c2ccc(OC)cc2)cc1,-65.9
14,C=CCc1ccc(OCCCOc2ccc(C(=O)O)cc2)c(OC)c1,-1.14
15,O=C(CN1CCCC1)NC(c1ccccc1)c1ccccc1.O=C(O)C(=O)O,-34.7
16,CSc1ccccc1C(=O)NC1CCCN(c2ccc(C(F)(F)F)cn2)C1 (centres unmarked),-4.58
17,COc1ccc(OC)c(C2C(C(C)=O)=C(O)C(=O)N2CCN2CCOCC2)c1 (centres unmarked),-6.92
18,Cc1cc(C)n(C(=O)CNC(=O)c2ccco2)n1,11.9
19,Cn1c(O)c(N=Nc2ccc(S(=O)(=O)N3CCOCC3)cc2)c(=O)n(C)c1=O,10.8
20,Cn1cc(CN2CCN(Cc3ccccc3)C(CCO)C2)c(-c2ccccc2)n1 (centres unmarked),-37.9
21,CSC1=NC2(CC(c3ccccc3)Oc3cc(O)ccc32)CC(C)(C)N1 (centres unmarked),-76.1

row,Compound,"hERG current change (%, negative = inhibition) at 10uM [%]"
1,COc1ccc(/C=N\NC(=O)c2ccc(F)cc2)cc1COc1ccccc1C(N)=O,-44.3
2,CCC(COC)NCc1cn(-c2ccc(OC)cc2)nc1-c1cccc(F)c1 (centres unmarked),-70.3
3,CC(C)(C)N1CC(c2nc3ccccc3n2Cc2ccccc2)CC1=O (centres unmarked),-47.2
4,COc1ccc(CNC(=O)CC2C(=O)NCCN2C2Cc3ccccc3C2)cc1 (centres unmarked),-28.5
5,O=C(CN1CCN(S(=O)(=O)c2ccc(F)cc2)CC1)NCC1(N2CCOCC2)CCCCC1,-18.6
6,N#Cc1ccccc1/C=N/Nc1nc(-c2ccccc2)c2cc(Cl)ccc2n1,-46.3
7,Cc1cc(Br)cn2ccnc12,-6.51
8,COc1ccc(OC)c(S(=O)(=O)N2CCN(CC(O)COc3ccccc3)CC2)c1 (centres unmarked),-34.7
9,COc1ccc(C(=O)NC(=S)NCc2cccnc2)cc1Cl,-1.7
10,Cc1oc(S(=O)(=O)N2CCCC2)cc1C(=O)Nc1ccccc1,7.38
11,COc1ccc(/C(O)=C2/C(=O)C(=O)N(CCCC(=O)O)C2c2ccc(OC)cc2)cc1 (centres unmarked),11.7
12,Fc1ccc(NC(=S)NCCc2ccc(Cl)cc2)cc1,1.47
13,CN(C)CCCNC(=O)/C=C/c1ccc(OCc2c(F)cccc2Cl)cc1,-67
14,CCC(C)NC(=O)CSc1nnc(-c2ccncc2)n1-c1ccc(OC)cc1 (centres unmarked),-0.947
15,COc1ccc(CCNC(=O)Cn2nnc(-c3ccccc3F)n2)cc1OC,1.44
16,Fc1ccc(N/N=C/c2ccncc2)c(F)c1,-9.23
17,Cc1cccc(NC(=O)CN2CCN(CC(=O)Nc3ccc(-c4ccccc4)cc3)CC2)c1C,-17
18,C/C(=N\O)c1c(O)cc(-c2ccccc2)n(-c2ccccc2)c1=O,8.56
19,CCN(CC)CCN=Cc1c(O)n(CCC2=CCCCC2)c(=O)[nH]c1=O,-65.6
20,Cc1ccccc1-c1nc(P(=O)(c2ccccc2)c2ccccc2)c(N2CCOCC2)o1,-19.5
21,Cc1cc(OCC(=O)Nc2cccnc2)c2c(C)cc(=O)oc2c1,4.24

row,Compound,"hERG current change (%, negative = inhibition) at 10uM [%]"
1,Cc1cc(C)c(S(=O)(=O)N2CCCCC2)c(C)c1N(C)S(=O)(=O)c1ccc(Cl)cc1,0.393
2,Cc1ccc(C(=O)NC(C)c2ccccc2)cc1Br (centres unmarked),-11.8
3,N#Cc1ccc(C2=CC(=O)C[C@H](c3ccc(F)cc3)C2)cc1,-72.1
4,COCc1[nH]nc2c1C(C1C=CCCC1)C(C#N)=C(N)O2 (centres unmarked),-8.37
5,COc1ccc(/C=N/n2c(C3CCCCC3)n[nH]c2=S)c(OC)c1,23.6
6,O=C(COC(=O)c1ccc(NS(=O)(=O)c2cccs2)cc1O)NC1CCCCC1,8.92
7,O=C(Cn1[nH]c(=O)c2ccccc2c1=O)Nc1cccc(S(=O)(=O)N2CCCCCC2)c1,-13.2
8,COc1ccc(C)cc1Nc1n[n+](C)c(-c2c3ccccc3cc3ccccc23)s1.[Cl-],13.3
9,Br.COc1ccc(C2=CSC3=NCCN23)cc1Br,-50.7
10,CCCCN1C2CCCC1CC(NC(=O)c1cccc(Cl)c1)C2 (centres unmarked),-75.5
11,COc1cc(CN2CCNCC2)cc(OC)c1OC.Cl,5.64
12,CCCn1c2ccccc2c2cnn(CC(=O)NC3CCCCC3)c(=O)c21,2.23
13,COC(=O)CCC(=O)N1CCCC(N2CCN(c3cccc(C(F)(F)F)c3)CC2)C1 (centres unmarked),-35.8
14,NC(=O)c1ccsc1NC(=O)COC(=O)C1=NNC(=O)CC1,8.28
15,O=C1OC(N2CCN(C/C=C/c3ccccc3)CC2)c2ccccc21 (centres unmarked),9.57
16,O=C(Nc1cccc(Cl)c1)N1CCC(CO)(CCOc2ccccc2)CC1,-58.6
17,O=C(NNS(=O)(=O)c1cccc(Cl)c1)c1cc(-c2ccc(F)cc2)nc2ccccc12,11.6
18,O=C(NC1CCN(Cc2ccccc2)CC1)C1CCCN(c2nnc(-n3cccc3)s2)C1 (centres unmarked),-69.8
19,CCOC(=O)N1CCN(CC(=O)Nc2ccc(Oc3ccccc3)cc2)CC1,-50.1
20,CCn1cc(S(=O)(=O)NCc2ccccc2Br)cn1,-1.6
21,CCC(C)(C(=O)NC1CCCCC1)N(C(=O)CC1NC(=O)NC1=O)c1c(C)n(C)n(-c2ccccc2)c1=O (centres unmarked),12.8

row,Compound,"hERG current change (%, negative = inhibition) at 10uM [%]"
1,Cn1nc(C(=O)NNC(=O)CCc2ccccc2Cl)c2ccccc2c1=O,-53.9
2,COc1cccc(NS(=O)(=O)c2c(C)n(C)c(=O)n(C)c2=O)c1,-19.9
3,Cc1cccc(C)c1N(CC(=O)N(C)Cc1ccccc1)S(C)(=O)=O,3.99
4,Cc1ccc(S(=O)(=O)N(C)C)cc1NC(=O)c1ccncc1,4.33
5,O=C(CN1CCC(n2nnc3cc(C(F)(F)F)ccc32)CC1)Nc1ccc2c(c1)CCC2,1.83
6,Cc1cc(N2CCCC2)nc2ccc(NC(=S)NC(C)C)cc12,-71.6
7,COc1cc(C(=O)Nc2ccc(Br)cc2C(=O)c2ccccc2)cc(OC)c1OC,12.4
8,COC(=O)C1=C(C)N(Cc2ccccc2)C(=NCc2cc(OC)c(OC)c(OC)c2)N[C@H]1c1cccc(F)c1,-23
9,O=C(NCCc1ccc(C(F)(F)F)cc1)C1CCC(=O)N(CCCc2ccccc2)C1 (centres unmarked),-50.2
10,COc1ccc(-n2ncc3c2CC(C)(C)CC3NC(=O)c2oc(C)cc2C)cc1 (centres unmarked),15.2
11,O=C(Nc1cc2ccccc2oc1=O)c1ccccc1,22.7
12,CC1CCN(C(=O)COc2cccc3c2CCN(Cc2ccccc2)C3=O)CC1,-36
13,COc1ccc(N2CCN(CC(=O)Nc3ccccc3C(=O)NCc3ccccc3)CC2)cc1,-55.9
14,CCn1cc(C(=O)N2CCN(c3ccc(F)cc3)CC2)c2cc(OC)c(OC)cc2c1=O,-69.5
15,Cc1cc(Br)ccc1NC(=O)CN1CCN(c2ccccn2)CC1,-71.5
16,CN(c1ccccc1)S(=O)(=O)c1ccc(C(=O)Nc2ccncc2)cc1,-9.83
17,CC1CC(OC(=O)c2ccccc2)(c2ccccc2)C(C)CN1C (centres unmarked),-8.66
18,COc1ccc(NC(C)=O)cc1NC(C)C(=O)Nc1cc(C(F)(F)F)ccc1N1CCOCC1 (centres unmarked),-60.1
19,O=C(CSc1ccc(Cl)cc1)N/N=C/c1ccc([N+](=O)[O-])o1,-12.5
20,O=C(c1cc(F)c(F)cc1Cl)N1CCN(c2ncccn2)CC1,16.4
